Source: PubChem BioAssay
Giardia FBPA inh – blocks Giardia fructose-bisphosphate aldolase activity | A8B2U2 | purified Giardia FBPA | Potency, µM (doses to about 59.6 µM), inactives show at the top dose activity, negative = inhibition, actives largely listed as inhibitors | 290,000 compounds, 0.71% hits | AID 2451; also: potency is read from the fitted curve at half-maximal effect; nearly all actives have a fitted effect of over 55% in size
Target sequence (A8B2U2 whole entry, looked up): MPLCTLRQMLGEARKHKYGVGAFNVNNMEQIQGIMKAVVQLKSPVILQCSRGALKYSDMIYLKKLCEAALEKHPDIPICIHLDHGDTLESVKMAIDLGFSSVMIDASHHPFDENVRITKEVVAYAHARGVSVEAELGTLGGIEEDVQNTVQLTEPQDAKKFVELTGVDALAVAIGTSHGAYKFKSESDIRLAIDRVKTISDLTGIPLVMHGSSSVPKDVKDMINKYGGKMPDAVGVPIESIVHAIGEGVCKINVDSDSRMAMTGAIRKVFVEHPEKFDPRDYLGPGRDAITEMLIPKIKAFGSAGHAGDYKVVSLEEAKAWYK
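40 nM FBPA preincubated 10 min at RT with compound (up to 57.5 uM final), then substrate plus GAPDH/TPI/NAD/arsenate coupling and diaphorase/resazurin added. Fluorescence read after 20 min at RT, 525/598 nm.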
Vaccinia Venus – vaccinia inhibition (Venus reporter) | Vaccinia virus Venus reporter expression, fluorescence | Potency, µM (series often up to 36.5 µM), without a hit: at the highest dose activity change, negative = inhibition, actives largely listed as inhibitors | 330,000 compounds, 0.46% hits; calls by dose curve; tested in A549 cells; also: potency is read from the fitted curve at half-maximal effect; nearly all actives have a fitted effect of over 30% in size
VACV mCherry inh – inhibitors of vaccinia virus infection (mCherry reporter signal); Vaccinia virus mCherry reporter infection, fluorescence; Potency, µM (titrated, usually from 36.5 µM), inactives show top-dose activity change, negative = inhibition, most hits filed as inhibitors; 310,000 compounds, 0.63% hits; calls by dose curve; tested in A549 cells; also: potency is read from the fitted curve at half-maximal effect; nearly all actives have a fitted effect of over 35% in size
FMDV antiviral – foot and mouth disease virus antiviral activity; AID 1159524; Potency, µM (doses to about 57.9 µM), inactives show top-dose activity change, negative = inhibition, usual class: inhibitors; FMDV antiviral cell-based qHTS; 410,000 compounds, 1.2% hits; calls by dose curve; tested in HEK293T cells; also: read-out not given here; potency is read from the fitted curve at half-maximal effect; nearly all actives have a fitted effect of over 45% in size
HCMV antiviral – blocks human cytomegalovirus replication | activity change, negative = inhibition, % at 57.5 µM | 410,000 compounds, 4.5% hits | HFF cells, HCMV-luciferase reporter, 72 h; active compounds read low; in the data active = activity change below about -60%; inconclusive = no clear call, values can overlap the other calls; inactive = above about -39%
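Screen run at 2 compound doses on HFFs infected with reporter HCMV, MOI 1 PFU/cell. Luciferase activity from cell lysates at 72 h post infection gave inhibition relative to buffer-only and Salinomycin wells.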
HCV inh – HCV inhibition; Huh7.5.1 HCVcc-Cre infection, luciferase reporter, 44 h; Potency, µM (series often up to 41.8 µM), for inactives: at the top dose activity change, negative = inhibition, hits mostly inhibitors; AID 651820; 340,000 compounds, 3.4% hits; also: potency is read from the fitted curve at half-maximal effect
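Infectious HCV cell culture screen: compound-treated cells (1,000/well, pre-plated 4 h) are infected with HCVcc-Cre at roughly 0.5 moi and grown 44 h. Infection is quantified by luciferase signal after 15 min substrate incubation at room temperature.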
Active calls of the source: *; i = inactive; ? = inconclusive; · = no result given; + = active, no number; ! = not confirmed by another sample; [ ] = another dose, or the depositor's remark. In the library only some 7.5% were active in any assay of this set; here they are far more common. Unless noted, calls follow the shape of the dose curve; as a rule, active = well fitted curve in the direction sought with a large enough effect; inconclusive = small, poorly fitted or top-dose-only effect, or another doubt; inactive = no such curve, though single readings can be large; an effect the other way counts as inactive or inconclusive. % is scaled to controls: 0 for no effect and ±100 for the full control effect.

SMILES | Giardia FBPA inh | Vaccinia Venus | VACV mCherry inh | FMDV antiviral | HCMV antiviral | HCV inh
Cc1cc(C(=O)N/N=C/c2ccc([N+](=O)[O-])s2)n[nH]1 | -5% | ? | ? | -12% | -91* | 10µM*
N=c1c2c(-c3ccccc3)c(-c3ccccc3)n(Cc3ccco3)c2ncn1CCCN1CCOCC1 | -1% | ? | -24% | -14% | -98* | 7.1µM*
CC(c1ccccc1)N(NC(=O)C(O)(c1ccccc1)c1ccccc1)C(=O)c1ccccc1 (stereo not given) | -1% | -9% | -15% | -12% | -74* | ?
CCN(Cc1ccccc1)C(=O)Cn1cc(S(=O)(=O)Cc2cccc(Cl)c2)c2ccccc21 | · | -8% | -13% | 24% | 0 | ·
N#Cc1c(NC(=O)CSc2ncn[nH]2)sc2c1CCCCC2 | 8% | ? | ? | 8.9µM* | -64* | ?
COc1ccc(-c2csc(NC(=O)C3=NN(c4ccccc4)C(=O)CC3)n2)cc1 | -5% | -20% | -6% | 20µM* | -32 | 7.1µM*
COc1cccc(Cn2c(=O)n(CC3CCC(C(=O)NC(C)C)CC3)c(=O)c3sccc32)c1 (stereo not given) | · | 0% | 8% | -10% | -19 | ·
CCOC(=O)c1sc2nc(C)nc(NCc3ccc(Cl)cc3)c2c1C | -4% | -25% | -19% | ? | -68* | ?
CCCc1nc(SCC(=O)N2CCOCC2)c2c(C)c(C)sc2n1 | 2% | -9% | i | 31% | -78* | 1%
CC(=O)NC(Cc1ccc([N+](=O)[O-])cc1)C(=O)NCC(N)C(=O)c1ccccc1 (stereo not given) | · | -19% | i | · | · | ·
CNc1ccccc1C(C)(C)c1cc(-c2cccc(OC)c2)no1 | -6% | 83% | 6% | ? | -83* | ?
CN(C)CCN(C(=O)c1ccc2ccccc2c1)c1nc2cc3c(cc2s1)OCCO3 | · | -14% | ? | 13% | 97 | ·
COc1cccc(-n2c(=O)c3sc4ccccc4c3n(CC(=O)Nc3ccc(F)cc3F)c2=O)c1 | · | -18% | -22% | 1% | -70* | ·
Cc1ccc(C)c(NC(=O)C(=O)NCCc2csc3nc(-c4ccccc4C)nn23)c1 | · | 14% | 11% | 22µM* | -68* | ·
CCOC(=O)Cn1c(=O)n(C2CCCCC2)c2nc(-c3ccc(OCC)cc3)nc(C(N)=O)c21 | · | -10% | -6% | -3% | 1 | ·
Cc1ccc(NC(=O)Cn2c(=O)ccn(Cc3ccccc3)c2=O)cc1S(=O)(=O)N1CCOCC1 | · | · | · | -29% | 0 | 11µM*
COc1cccc(CN2Cc3cccc4c3[C@H](C=CC4)CC2=O)c1 | · | -22% | -3% | · | · | ·
O=C(C1=C(c2ccccc2)C(=O)c2ccccc2C1=O)c1ccccc1 | ? | -13% | ? | 10µM* | -99* | 10µM*
CS(=O)(=O)c1ccc2nc(NC(=O)Nc3cccc(Cl)c3)sc2c1 | -3% | ? | -14% | -5% | -38 | 11µM*
COc1ccc(NC(=O)CN(c2ccccc2)S(=O)(=O)c2ccccc2)c(OC)c1 | -6% | · | · | -6% | -33 | ?
CC(C)Cn1cnc2c(c(-c3ccccc3)c(-c3ccccc3)n2Cc2ccco2)c1=N | 7% | ? | ? | ? | -28 | 11µM*
O=C(Cc1cccs1)Nc1cccc(-c2nnc(-c3ccco3)o2)c1 | 7% | -8% | -6% | 0% | ? | -27%
Cc1ccccc1-c1cc(NCc2ccccc2)ncn1 | -4% | · | · | -2% | · | ·
COc1ccccc1NC(=O)c1sc2nc(-c3cc4ccccc4oc3=O)[nH]c(=O)c2c1C | · | -2% | -5% | -21% | -3 | ·
O=C(COc1ccc(C(=O)c2ccc(F)cc2)cc1)Nc1cccc(S(=O)(=O)N2CCOCC2)c1 | · | -18% | i | 32µM* | -18 | 6.3µM*
SMILES | Giardia FBPA inh | Vaccinia Venus | VACV mCherry inh | FMDV antiviral | HCMV antiviral | HCV inh
Cc1cc(N2CCCC2=O)ccc1S(=O)(=O)Nc1c(C)nn(C)c1C | -3% | -18% | -14% | ? | ? | ?
COc1cc2nc(N3CCCC(O)C3)c(CNCc3ccccc3F)cc2c(OC)c1OC (stereo not given) | · | 7% | -12% | -9% | · | ·
Cc1ccc(S(=O)(=O)NC(C)(C)CSc2nnc(Nc3ccccc3)s2)cc1 | -5% | · | · | ? | -25 | 18µM*
Cc1ccc(C)c(CSc2ccc3nnc(-c4ccccn4)n3n2)c1 | 10% | -16% | -13% | 22µM* | -22 | ?
CCN(Cc1ccncc1)Cc1c(O)ccc2cc(Br)ccc12 | 8.9µM* | -3% | -10% | -12% | -32 | 6%
CC(=O)c1ccc(NC(=O)c2ccc3c(=O)n4c(nc3c2)CCCCC4)cc1 | · | · | · | ? | -31 | ?
Cc1nn(-c2ccccc2)c(C)c1NC(=O)COc1ccc(F)cc1Cl | 0% | -30% | ? | 20µM* | ? | ?
C[C@@H](C(=O)Cc1ccc2ccccc2c1)[C@@H]1C[C@@]1(C)[C@@H](NP(=O)(c1ccccc1)c1ccccc1)c1ccccc1 | -1% | · | · | · | · | ·
Cc1cccc(C(=O)Nc2cc(NC(=O)c3cccs3)ccc2C)c1 | -6% | -23% | -14% | 1% | -37 | ?
O=C(Nc1ccc([N+](=O)[O-])cc1)Nc1ccc(Cl)cc1F | -1% | -4% | -9% | -29% | -99* | 3%
COc1ccc(NC(=O)CN(C)C(=O)c2cn(-c3ccccc3)nc2-c2ccc(F)cc2)cc1 | · | · | · | -21% | 11 | 11µM*
COc1cccc(CNC(=O)c2cc3cc(C)ccc3n2C)c1 | · | 8% | 6% | -8% | ? | ·
C[C@]12c3[nH]c4ccc(Cl)cc4c3CCN1C(=O)[C@@H](CC(=O)NCC13CC4CC(CC(C4)C1)C3)C[C@@H]2C(=O)N1CCOCC1 | · | 13µM* | ? | ? | -37 | ?
Cc1oc(-c2cccc(NC(=O)C3CCCN(C)C3)c2)nc1CNC(=O)c1coc2c1C(=O)CCC2 (stereo not given) | · | -29% | -23% | -3% | · | ·
CCOC(=O)c1c(NC(=O)c2ccc(N3C(=O)C4C5C=CC(C5)C4C3=O)cc2)sc2c1CCCC2 (stereo not given) | -6% | · | · | -6% | 1 | ?
Cn1nc(-c2ccccc2F)c2cc(C(=O)Nc3ccc4c(c3)OCCO4)sc21 | -7% | ? | -23% | -14% | 114 | -59%
COc1ccc(/C(C)=N/Nc2ccc(C(=O)O)cc2)cc1OC | 1% | -9% | -11% | -15% | 21 | 4%
C#Cc1ccc(CN2CCC(C(=O)Nc3ccc(Oc4ccccc4)nc3)CC2)cc1 | · | · | · | ? | + | 4.5µM*
Cc1ccc2c(c1)c1nc3ccccc3nc1n2CCN1CCOCC1 | -21% | -6% | -9% | 5% | -14 | 13µM*
COc1ccc(CNCCCSc2nnnn2C)c(OC)c1 | · | -6% | -2% | 7% | -1 | ·
CCc1nnc2c3ccccc3nc(N3CCN(c4cc(C)ccc4C)CC3)n12 | · | -6% | -12% | -19% | 8 | ·
